# According to paper PMC8384837, “Expanding the binding specificity for RNA recognition by a PUF domain”:
# Substitutions are numbered along the chain they refer to.
# Legend:
# Assay in all cases: yeast three-hybrid, YBZ-1, SC-Leu-His + 0.5 mM 3-AT, 4 days
# Conditions in all cases: tags: N-Gal4 AD-HA kept; label: inside an RPR1-promoter hybrid RNA with tandem MS2 sites; ssRNA
# PUM1 PUF domain R1-YYR = PUM1 PUF domain R1-YYR (Homo sapiens, UniProt Q14671 828-1176, S863Y;R864Y;Q867R)
# In short: (§1)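 Pumilio-1 PUF domain libraries, randomized (NNK) at the three base-contacting residues of each repeat, were co-expressed with matching RNA elements from a centromeric plasmid in strain YBZ-1 (LexA–MS2 coat fusion, HIS3 reporter). Transformants were plated on SC-Leu (input) and SC-Leu-His + 0.5 mM 3-AT (selection) for four days, and repeat regions were PCR-amplified and Illumina-sequenced. The interaction score is the log2 change in variant frequency from input to selection, with pseudocount 1 where absent.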
# PUM1 PUF domain R5-HLY = PUM1 PUF domain R5-HLY (Homo sapiens, UniProt Q14671 828-1176, C1007H;R1008L;Q1011Y)
# In short: as §1
# PUM1 PUF domain R5-RFR = PUM1 PUF domain R5-RFR (Homo sapiens, UniProt Q14671 828-1176, C1007R;R1008F;Q1011R)
# Sequence of PUM1 PUF domain R5-RFR (Q14671 828-1176 C1007R/R1008F/Q1011R): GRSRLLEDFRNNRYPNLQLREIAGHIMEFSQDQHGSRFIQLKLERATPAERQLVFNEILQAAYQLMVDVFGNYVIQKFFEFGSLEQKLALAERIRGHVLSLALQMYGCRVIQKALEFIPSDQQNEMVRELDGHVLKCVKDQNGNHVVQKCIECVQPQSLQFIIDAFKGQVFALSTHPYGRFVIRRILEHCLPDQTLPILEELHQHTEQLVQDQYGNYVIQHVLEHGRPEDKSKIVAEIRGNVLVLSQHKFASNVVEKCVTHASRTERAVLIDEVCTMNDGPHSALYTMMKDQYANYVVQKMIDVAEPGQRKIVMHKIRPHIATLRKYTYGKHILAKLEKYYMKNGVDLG
# In short: as §1
# PUM1 PUF domain R8-LYR = PUM1 PUF domain R8-LYR (Homo sapiens, UniProt Q14671 828-1176, N1122L;Q1126R)
# In short: as §1
# PUM1 PUF domain R6-NRI = target: T1, PUM1 PUF domain R6-NRI (Homo sapiens, UniProt Q14671 828-1176, Y1044R;Q1047I)
# T1 sequence: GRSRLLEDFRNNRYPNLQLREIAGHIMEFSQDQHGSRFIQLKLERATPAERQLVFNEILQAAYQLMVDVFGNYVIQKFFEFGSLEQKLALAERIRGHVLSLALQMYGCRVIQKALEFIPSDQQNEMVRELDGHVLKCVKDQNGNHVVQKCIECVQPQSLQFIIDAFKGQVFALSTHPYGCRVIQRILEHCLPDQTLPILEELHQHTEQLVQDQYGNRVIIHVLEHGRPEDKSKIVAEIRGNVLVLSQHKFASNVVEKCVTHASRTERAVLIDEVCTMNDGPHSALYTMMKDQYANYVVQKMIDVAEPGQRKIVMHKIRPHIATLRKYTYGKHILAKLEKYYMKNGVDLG
# In short: as §1
# PUM1 PUF domain R4-AHP = PUM1 PUF domain R4-AHP (Homo sapiens, UniProt Q14671 828-1176, N971A;Q975P)
# In short: as §1
# PUM1 PUF domain R3-GWG = PUM1 PUF domain R3-GWG (Homo sapiens, UniProt Q14671 828-1176, C935G;R936W;Q939G)
# Sequence of PUM1 PUF domain R3-GWG (Q14671 828-1176 C935G/R936W/Q939G): as the sequence (Q14671 828-1176 C1007R/R1008F/Q1011R) above, with C108G, R109W, Q112G, R180C, F181R, R184Q counted along it
# In short: as §1
# PUM1 PUF domain R4-QPS = PUM1 PUF domain R4-QPS (Homo sapiens, UniProt Q14671 828-1176, N971Q;H972P;Q975S)
# In short: as §1
# PUM1 PUF domain R3-SRP = PUM1 PUF domain R3-SRP (Homo sapiens, UniProt Q14671 828-1176, C935S;Q939P)
# In short: as §1
# PUM1 PUF domain R6-HFS = target: T2, PUM1 PUF domain R6-HFS (Homo sapiens, UniProt Q14671 828-1176, N1043H;Y1044F;Q1047S)
# T2 sequence: T1 sequence with N216H, R217F, I220S
# In short: as §1
# PUM1 PUF domain R8-RFM = PUM1 PUF domain R8-RFM (Homo sapiens, UniProt Q14671 828-1176, N1122R;Y1123F;Q1126M)
# In short: as §1
# PUM1 PUF domain R3-GRH = PUM1 PUF domain R3-GRH (Homo sapiens, UniProt Q14671 828-1176, C935G;Q939H)
# In short: as §1
# Sequence of PUM1 PUF domain R1-YYR (Q14671 828-1176 S863Y/R864Y/Q867R): as the sequence (Q14671 828-1176 C1007R/R1008F/Q1011R) above, with S36Y, R37Y, Q40R, R180C, F181R, R184Q counted along it
sequence,measurement,setting,value
GGCUAGAACUAGUGGAUCCCCCGGCGCCCGGCGGCUCGAGCCCGGGUAAGUGUAAAUCGUCUGCAUGCCGCCGGGCGCCAUGCCUGCAGGUCGACUCUAGAAAACAUG,binding signal,PUM1 PUF domain R1-YYR,2.79 log2 enrichment (interaction score)
GGCUAGAACUAGUGGAUCCCCCGGCGCCCGGCGGCUCGAGCCCGGGUAAGUGUCAAUAGUCUGCAUGCCGCCGGGCGCCAUGCCUGCAGGUCGACUCUAGAAAACAUG,binding signal,PUM1 PUF domain R5-HLY,3.47 log2 enrichment (interaction score)
same,binding signal,PUM1 PUF domain R5-RFR,5.35 log2 enrichment (interaction score)
GGCUAGAACUAGUGGAUCCCCCGGCGCCCGGCGGCUCGAGCCCGGGUAAGCGUAAAUAGUCUGCAUGCCGCCGGGCGCCAUGCCUGCAGGUCGACUCUAGAAAACAUG,binding signal,PUM1 PUF domain R8-LYR,5.06 log2 enrichment (interaction score)
GGCUAGAACUAGUGGAUCCCCCGGCGCCCGGCGGCUCGAGCCCGGGUAAGUGAAAAUAGUCUGCAUGCCGCCGGGCGCCAUGCCUGCAGGUCGACUCUAGAAAACAUG,binding signal,PUM1 PUF domain R6-NRI,2.1 log2 enrichment (interaction score)
GGCUAGAACUAGUGGAUCCCCCGGCGCCCGGCGGCUCGAGCCCGGGUAAGUGUACAUAGUCUGCAUGCCGCCGGGCGCCAUGCCUGCAGGUCGACUCUAGAAAACAUG,binding signal,PUM1 PUF domain R4-AHP,4.93 log2 enrichment (interaction score)
GGCUAGAACUAGUGGAUCCCCCGGCGCCCGGCGGCUCGAGCCCGGGUAAGUGUAAGUAGUCUGCAUGCCGCCGGGCGCCAUGCCUGCAGGUCGACUCUAGAAAACAUG,binding signal,PUM1 PUF domain R3-GWG,3.17 log2 enrichment (interaction score)
GGCUAGAACUAGUGGAUCCCCCGGCGCCCGGCGGCUCGAGCCCGGGUAAGUGUAAAUAGUCUGCAUGCCGCCGGGCGCCAUGCCUGCAGGUCGACUCUAGAAAACAUG,binding signal,PUM1 PUF domain R4-QPS,1.44 log2 enrichment (interaction score)
same,binding signal,PUM1 PUF domain R3-GWG,4.07 log2 enrichment (interaction score)
same,binding signal,PUM1 PUF domain R6-NRI,4.34 log2 enrichment (interaction score)
same,binding signal,PUM1 PUF domain R3-SRP,5.42 log2 enrichment (interaction score)
same,binding signal,PUM1 PUF domain R5-RFR,2.72 log2 enrichment (interaction score)
same,binding signal,PUM1 PUF domain R1-YYR,3.43 log2 enrichment (interaction score)
same,binding signal,PUM1 PUF domain R6-HFS,4.79 log2 enrichment (interaction score)
same,binding signal,PUM1 PUF domain R8-RFM,4.37 log2 enrichment (interaction score)
same,binding signal,PUM1 PUF domain R8-LYR,4.3 log2 enrichment (interaction score)
same,binding signal,PUM1 PUF domain R3-GRH,4.23 log2 enrichment (interaction score)
